Sampled rows, rich in hits. Any-hit rate of the full collection: about 9%.
G9a inh – inhibitors of human histone lysine methyltransferase G9a; G9a H3K9 monomethylation, AlphaScreen, 2 h; Potency, µM (titrated, usually from 102 µM), without a hit: top-dose activity, negative = inhibition, hits mostly inhibitors; Q96KQ7; 350,000 tested, 8.8% active; AID 504332; note: % is set by controls: 0 for no effect and ±100 for the full control effect; nearly all actives have a fitted effect of over 75% in size
Target sequence (Q96KQ7 913-1193 limits assumed): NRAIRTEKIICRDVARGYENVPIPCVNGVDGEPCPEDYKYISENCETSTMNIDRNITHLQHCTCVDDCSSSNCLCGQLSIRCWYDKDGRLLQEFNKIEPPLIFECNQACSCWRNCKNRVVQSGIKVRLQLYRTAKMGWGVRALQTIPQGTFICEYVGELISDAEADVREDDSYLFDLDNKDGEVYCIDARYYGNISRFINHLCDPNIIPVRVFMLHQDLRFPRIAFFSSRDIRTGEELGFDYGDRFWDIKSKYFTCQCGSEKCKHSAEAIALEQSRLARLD
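Step 1: enzyme (final 20 nM) with compound, 15 min RT. Step 2: substrate peptide 500 nM and SAM 20 uM, 2 h RT. Step 3: anti-H3K9me1 antibody and AlphaScreen beads, 10 min, then plate read.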
JMJD2A Tudor inh – inhibitors of human JMJD2A Tudor domain | O75164 | AlphaScreen JMJD2A-Tudor / H3K4me3 peptide binding | Potency, µM (doses to about 114 µM), for inactives: top-dose activity change, negative = inhibition, most hits filed as inhibitors | 390,000 tested, 4.4% active; note: % is set by controls: 0 for no effect and ±100 for the full control effect; nearly all actives have a fitted effect of over 50% in size
PLK1 PBD inh – inhibitors of human PLK1 polo-box domain binding. 360,000 tested, 2.8% active. AID 720504. Potency, µM, for the others: max response, negative = inhibition, actives largely listed as inhibitors. Plk1 PBD binding of FITC phosphopeptide, fluorescence polarization; note: series mostly up to about 57 µM; % is set by controls: 0 for no effect and ±100 for the full control effect; nearly all actives have a fitted effect of over 65% in size
BAZ2B block – BAZ2B (human) inhibition | 360,000 tested, 4.4% active | AID 504333 | Potency, µM (series often up to 114 µM), for the others: top-dose activity change, negative = inhibition, actives largely listed as inhibitors | AlphaScreen BAZ2B-H3K14Ac peptide displacement | Q9UIF8; note: % is set by controls: 0 for no effect and ±100 for the full control effect; nearly all actives have a fitted effect of over 60% in size
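AlphaScreen luminescence quantifies BAZ2B engagement of H3K14Ac peptide; the protein and biotinylated peptide are both at 50 nM final, buffer PBS pH 7.4 with 0.01% Tween-20, all steps at room temperature.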
12-LOX inh – inhibitors of human 12S-lipoxygenase ALOX12 | Potency, µM (series often up to 108 µM), for inactives: top-dose activity change, negative = inhibition, actives largely listed as inhibitors | AID 1671190 | P18054 | purified 12hLO, xylenol orange hydroperoxide absorbance | 580,000 tested, 1.1% active; note: % is set by controls: 0 for no effect and ±100 for the full control effect
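Hydroperoxide product was detected by ferrous iron/xylenol orange as the 573 to 405 nm absorbance ratio. Arachidonic acid at 40 uM (final) was turned over for 30 min at room temperature by 150 nM human 12hLO, pH 7.0 Hepes buffer, after 15 min compound preincubation.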
HP1b binding inh – blocks HP1-beta chromodomain binding to methylated histone tails; Potency, µM (highest dose often 114 µM), for the others: at the highest dose activity change, negative = inhibition, usual class: inhibitors; AlphaScreen HP1-beta / biotin-H3K9me3 peptide binding; 390,000 tested, 0.56% active; P83916; note: nearly all actives have a fitted effect of over 70% in size
Target sequence (P83916 whole entry, looked up): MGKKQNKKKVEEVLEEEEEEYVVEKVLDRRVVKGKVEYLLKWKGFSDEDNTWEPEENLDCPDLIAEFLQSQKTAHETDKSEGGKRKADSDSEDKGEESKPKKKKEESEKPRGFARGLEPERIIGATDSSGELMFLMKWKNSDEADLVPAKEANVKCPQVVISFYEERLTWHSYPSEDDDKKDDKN
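HP1-beta protein (50 nM final) preincubated 30 min at room temperature with biotinylated H3(1-18)K9me3 peptide (50 nM) in PBS pH 7.4, 0.01% Tween-20, then compound added for 30 min. AlphaScreen streptavidin donor/nickel chelate acceptor beads (10 ug/mL final), 30 min dark, luminescence read.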
An asterisk follows results filed as active; u = inconclusive; x = no result given; ! = repeats disagree; [ ] = another dose, or the depositor's remark. Calls come from the whole dose curve; as a rule, active = well fitted curve in the direction sought with a large enough effect; inconclusive = small, poorly fitted or top-dose-only effect, or another doubt; inactive = no such curve, though single readings can be large; an effect the other way counts as inactive or inconclusive. Potency is the fitted concentration of half-maximal effect.

SMILES | G9a inh | JMJD2A Tudor inh | PLK1 PBD inh | BAZ2B block | 12-LOX inh | HP1b binding inh
COC(=O)C1=C(c2ccc(C(C)=O)cc2)C[C@@H]2CC[C@H]1N2C(=O)N1CCC(O)(c2ccc(Cl)cc2)CC1 | 7%[2.33 µM] | -19% | 1% | -12% | 9% | 22%
Cc1ccccc1-n1c(O)c(C=Nc2ccc3c(c2)OCO3)c(=O)[nH]c1=O | -3%[59 µM] | -16% | -13% | 1% | -4% | 19%
COCCNCCOc1ccc(C(C)(C)c2ccccc2)cc1 | 11µM* | 32µM* | 2% | u | -25% | u
CNC(=O)Oc1ccc2c(c1)[C@]1(C)CCN(C)[C@@H]1N2C | 45µM*! | -13% | 3% | 6% | 0% | 8%
COc1ccc(/C=C2/C(=O)NC(=O)N(c3ccccc3)C2=O)cc1CN1C(=O)c2ccccc2C1=O | -111%[59 µM] | -35% | 6µM* | u | x | 20%
Cn1cc(C=C(C#N)C#N)c2ccccc21 | x | -9% | 16% | -21% | 0% | 79%
COc1ccc(CCNCc2ccsc2)cc1OC | x | -17% | -4% | -7% | 7% | 25%
Cc1nc2cc([N+](=O)[O-])ccc2c(=O)n1-c1ccccc1[N+](=O)[O-] | -12%[0.501 µM] | -15% | -8% | -15% | -6% | 42%
CCCCCCNc1nc(OC)nc(N2CC3CC(C2)c2cccc(=O)n2C3)n1 (stereo unspecified) | -17% | -17% | 2% | -14% | 51% | 26%
COc1ccccc1N1C(=O)NC(=O)/C(=C/c2ccc3c4c(cccc24)CC3)C1=O | 8.9µM* | u | 7.5µM* | u | 50µM* | 11%
O=C1NC(=O)C(=Cc2cc([N+](=O)[O-])ccc2N2CCCCC2)C(=O)N1 | 10%[59 µM] | -20% | -8% | -12% | -19% | 24%
c1ccc(C[n+]2ccccc2)cc1 | 16%[2.33 µM] | -10% | -5% | 16% | -17% | 28%
CNC(C(=O)c1ccccc1)C(OC)c1ccccc1 (stereo unspecified) | u | 14% | -6% | -37% | u | 69%
COC(=O)Cn1cc(/C=C2\C(=O)NC(=O)N(c3ccc(OC)cc3)C2=O)c2ccccc21 | 28%[0.501 µM] | 4% | u | -4% | 12% | -5%
CC(=O)NCC(=O)Nc1ccc(Br)cc1C(=O)c1ccccc1 | -5% | -23% | -4% | -1% | 95% | 14%
COc1ccc(C=C2C(=O)N(C)C(=O)N(C)C2=O)cc1CSc1ccccn1 | 45µM* | u | 6µM* | -23% | u | 40%
CCCCC12CN3CC(C)(CN(C1)C3c1ccccn1)C2=O (stereo unspecified) | 0.63µM* | 25µM* | x | 8.9µM* | -2% | 11%
O=c1[nH]c(O)c(C=Nc2ccccc2Sc2ccccc2)c(=O)[nH]1 | u | -10% | -15% | -10% | 0% | 55%
O=C(COc1ccc(Cl)cc1)N1CCN(C2CCCC2)CC1 | 8.9µM* | 20µM* | 0% | 50µM* | u | u
Cc1[nH]n(-c2ccccc2)c(=O)c1C(c1cccc([N+](=O)[O-])c1O)c1c(C)[nH]n(-c2ccccc2)c1=O | 45µM* | 50µM* | 8.4µM* | 32µM* | 25µM* | u
CCOC(=O)CC(SP1(=S)OCC2(CCCCC2)CO1)C(=O)OCC (stereo unspecified) | x | 36% | -9% | x | -20% | 68%
Cc1ccc(-n2c(O)c(/C=N/N3CCOCC3)c(=O)[nH]c2=S)cc1 | u | u | -8% | u | -17% | 21%
O=C(NC[C@H]1C[C@@H]2CCN1C[C@@H]2CN1CCOCC1)c1ccccc1 | x | x | x | x | 61%[176 µM] | x
NS(=O)(=O)c1nc[nH]c1[N+](=O)[O-] | x | 20µM* | -7% | x | -10% | 5%
CN(C)C1(CNC(=O)c2ccc(NS(=O)(=O)c3ccc(Cl)c(Cl)c3)cc2)CCCCC1 | 8%[12.7 µM] | 8% | -4% | 2% | -18% | 25%
SMILES | G9a inh | JMJD2A Tudor inh | PLK1 PBD inh | BAZ2B block | 12-LOX inh | HP1b binding inh
CCCN1CCc2cc(O)cc3c2C1Cc1ccc(O)c(O)c1-3 (stereo unspecified) | 0.32µM* | x | x | x | 7.9µM* | x
CCn1nc(-c2cccs2)nc2c(=O)n(C)c(=O)nc1-2 | 18µM* | -9% | -14% | -12% | x | 29%
CCCN(CCC)CCc1c[nH]c2ccc(C(N)=O)cc12 | u | x | x | x | -26% | x
O=C1C2CCCN2C(c2ccncc2)N1c1ccc(Cl)c(Cl)c1 (stereo unspecified) | u | -29% | -12% | 6% | -3% | -2%
O=C(O)c1cccc2c1NC(C(=O)O)C1CC(Sc3ccccc3[N+](=O)[O-])C(Cl)C21 (stereo unspecified) | 10µM* | 14µM* | 8.4µM* | 6.3µM* | 3.2µM* | -93%
S=P(Nn1cnnc1)(c1ccccc1)c1ccccc1 | 8%[0.0925 µM] | -21% | -11% | -1% | -13% | 30%
C[S+](CC[C@H](N)C(=O)O)C[C@H]1O[C@@H](n2cnc3c(N)ncnc32)[C@H](O)[C@@H]1O (stereo partly specified) | 3.5µM* | 13µM* | -2% | 4% | x | 9%
CN(C)C(=O)Oc1ccc([N+](=O)[O-])cc1 | u | 10% | 0% | -3% | -3% | 27%
CCn1c(NN=O)nc2ccccc21 | u | 89µM* | -3% | 56µM* | u | -21%
Cc1ccc(C)c(CC(=O)N2CCN(CCO)CC(O)C2)c1 (stereo unspecified) | x | x | x | x | 66% | x
CCn1cc(C=C2C(=O)N(C)C(=O)N(C)C2=O)c2ccccc21 | 3%[0.501 µM] | -15% | -11% | 6% | -9% | 36%
O=C(c1cnccn1)N1CCC2(CC1)CN(Cc1ccncc1)C2 | -4%[12.7 µM] | x | x | x | u | x
CCN(CC)c1ccc(/C=C2\C(=O)NC(=O)N(CC3CCCO3)C2=O)cc1 (stereo unspecified) | u | -27% | u | u | u | 4%
CCn1cc(CN(C)S(=O)(=O)c2ccc3ccccc3c2)c(C)n1 | 10%[59 µM] | 1% | 2% | 2% | -1% | 28%
c1ccc2c(c1)Nc1ccccc1S2 | 13µM* | u | -1% | 13µM* | 0.11µM* | u
CN(C)[C@@H]1C(=O)C(C(N)=O)=C(O)[C@@]2(O)C(=O)C3=C(O)c4c(O)cccc4[C@@](C)(O)C3C[C@@H]12 (stereo partly specified) | 10µM* | 10µM* | -15% | 25µM* | u | 5%
CC(C)N1CCN(c2ccc(O)cc2)CC1 | 8.9µM* | u | -4% | -6% | u | u
CCCCCCC[n+]1ccc(-c2cc[n+](CCCCCCC)cc2)cc1 | 4.5µM* | u | -9% | 79µM* | u | 3%
NCCc1c[nH]c2ccc(OCc3ccccc3)cc12 | 50µM* | -30% | -18% | u | u | 1%
c1ccc2c(c1)CSc1ccccc1C2C1=NCCN1 (stereo unspecified) | 1%[59 µM] | -5% | 3% | -6% | 12% | 37%
Nc1c(C(=O)NCc2ccco2)c2nc3ccccc3nc2n1Cc1ccc(F)cc1 | 6%[12.7 µM] | 3%[11.4 µM] | 27µM* | 2% | 20% | 6%
O=C(CCN1CCN(CCO)CC1)N1c2ccccc2Sc2ccc(C(F)(F)F)cc21 | u | 56µM* | 27µM* | -12% | 18% | 38%

Bioassay records (PubChem BioAssay)
